Most compounds without a hit are left out; they make up all but 6.2% or so of the library.
KB-3-1 tox = kills parental KB-3-1 adenocarcinoma cells. KB-3-1 viability, CellTiter-Glo ATP luminescence, 72 h. Potency, µM (titrated, usually from 46.1 µM), usual class: cytotoxic. 400,000 tested, 1.4% active; note: % is set by controls: 0 for no effect and ±100 for the full control effect; nearly all actives have a fitted effect of over 60% in size
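Multi-concentration cytotoxicity screen in KB-3-1 cells grown in DMEM lacking phenol red with 10% FBS. After 72 h at 37 °C with compound, ATP-dependent luminescence was recorded.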
KB-V1 MDR tox = KB-V1 MDR subline cytotoxicity | KB-V1 MDR cells viability, CellTiter-Glo, 72 h | Potency, µM (titrated, usually from 46.1 µM), actives largely listed as cytotoxic | 400,000 tested, 3.4% active; note: % is set by controls: 0 for no effect and ±100 for the full control effect; nearly all actives have a fitted effect of over 60% in size
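Readout: CellTiter-Glo luminescence, 10 min after addition. Cells: KB-V1 MDR subline, 72 h at 37 degrees C with compound. Analysis: corrected, normalized data fitted to concentration-effect curves.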
HT1080 IDH1KD tx = toxicity to HT-1080 IDH1 knockdown cells (counter line); HT-1080 IDH1 knockdown viability, ATP luminescence, 48 h; Potency, µM (doses to about 46.1 µM), for the others: at the highest dose activity, negative = toxicity, usual class: cytotoxic; 360,000 tested, 2% active;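 note: 0% = DMSO wells and -100% = cell-free medium wells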
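% activity derives from luminescence (CellTiter-Glo), normalised to DMSO and no-cell wells. HT-1080-IDH1KD cells, 750/well, had 48 h compound exposure at 37 °C.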
S2 tox = cell viability loss in ATXN counter-screen; S2 cells (HEK-293 line with an ATXN2-luciferase reporter) viability, CellTiter-Fluor protease fluorescence, 24 h; Potency, µM (top dose mostly 56.7 µM), hits mostly cytotoxic; 400,000 tested, 0.49% active; AID 651635; note: nearly all actives have a fitted effect of over 40% in size
ATXN2 expr inh = inhibitors of ATXN2 expression; 360,000 tested, 0.72% active; HEK-293 ATXN2-luciferase reporter, luminescence, 24 h; Potency, µM (top dose mostly 57 µM), for the others: at the top dose activity change, negative = inhibition, actives largely listed as inhibitors; note: % is set by controls: 0 for no effect and ±100 for the full control effect; nearly all actives have a fitted effect of over 55% in size
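ATXN2-luciferase reporter cells (luciferase flanked by upstream and downstream ATXN2 gene portions) were treated 24 h at 37 °C with compounds at up to 57 uM. SteadyGlo luminescence gave expression; GF-AFC fluorescence gave viability.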
HT1080NT lethal = kills 2HG-producing HT-1080-NT fibrosarcoma cells. 360,000 tested, 1.6% active. Potency, µM (series often up to 46.1 µM), without a hit: at the highest dose activity, negative = less viability, actives largely listed as cytotoxic. HT-1080-NT fibrosarcoma viability, CellTiter-Glo ATP luminescence, 48 h;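 note: NT is the 2HG producing partner of a matched IDH1 knockdown line; 0% = DMSO-treated cells and -100% = media-only wells without cells; nearly all actives have a fitted effect of over 55% in size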
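Compounds were tested in concentration-response format on HT-1080-NT cells for 48 hours at 37 degrees C. Cell viability came from CellTiter-Glo luminescence; curves were classified by r2, response magnitude and activity.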
* = called active by the depositor; i = inactive; ? = inconclusive; . = no result shown; ! = not confirmed by another sample; [ ] = dose if it differs, or a comment. Calls come from the whole dose curve; as a rule, active = well fitted curve in the direction sought with a large enough effect; inconclusive = small, poorly fitted or top-dose-only effect, or another doubt; inactive = no such curve, though single readings can be large; an effect the other way counts as inactive or inconclusive. Potency is the fitted concentration of half-maximal effect.

SMILES | KB-3-1 tox | KB-V1 MDR tox | HT1080 IDH1KD tx | S2 tox | ATXN2 expr inh | HT1080NT lethal
CCOc1cccc(C2C=C(c3ccc4c(c3)OCO4)NC(c3ccccc3Cl)N2)c1O (centres undefined) | i | i | . | . | . | .
COc1ccccc1C(=O)Nc1ccc2c(c1)nc(CCNC(=O)c1ccccc1)n2C | ? | ? | 4.1µM* | i | -6% | 4.1µM*
COc1cc(NC(=O)c2ccc(COc3ccccc3Br)o2)cc(OC)c1OC | i | 7.3µM* | 5% | i | 2% | 0%
O=[N+]([O-])c1ccc(NC(=S)NCCc2ccc(Cl)cc2)cc1 | ? | 16µM* | ? | ? | ? | ?
COc1ccc(CN(C(=O)CSc2nnc(-c3ccc(F)cc3)o2)c2ccc(F)cc2)cc1 | i | 21µM* | -7% | i | 6% | 1%
Cc1ccc(-n2ncc3c(=O)n(CC(=O)N4CCN(C(=O)c5ccco5)CC4)cnc32)cc1 | i | 12µM* | -5% | ? | -18% | 3%
COc1cc(Cl)c(NS(=O)(=O)c2ccc(-c3coc(C)n3)cc2)c(OC)c1 | ? | i | . | i | -1% | .
COc1ccc(NC(=O)Nc2nnc(N3CCCC3)s2)cc1 | i | ? | . | i | 14% | .
CCc1nn2c(=O)cc(COC(=O)CNC(=O)c3ccccc3)nc2s1 | i | i | . | i | 4% | .
Cc1cc(C(=O)CSc2nncs2)c(C)n1-c1ccc2c(c1)OCO2 | i | 16µM* | -7% | i | 26% | ?
CCCCOCC(O)Cn1c(C)nc2ccccc21 (centres undefined) | i | ? | -4% | i | 1% | 13%
CCCc1cc2c(=O)c(-c3ccc4c(c3)OCCO4)coc2cc1OS(C)(=O)=O | ? | 10µM* | -8% | i | 43% | -3%
CCCn1c(-c2ccc(OC)cc2)nc2ccccc21 | ? | 18µM* | ? | i | 4% | -17%
COc1ccc(C2c3c(ncn(CCN4CCOCC4)c3=N)Oc3ccc4ccccc4c32)cc1OC (centres undefined) | ? | 23µM* | 16µM*! | . | ? | ?
CCCCNS(=O)(=O)c1ccc(S(=O)(=O)N2CCC3(CC2)OCCO3)cc1 | i | 16µM* | 3% | i | -1% | 2%
CSc1ccc(CN(C)C(=O)CNC(=O)c2ccc3c(c2)OCO3)cc1 | i | 21µM* | 14% | ? | -4% | 2%
CC(=O)Nc1ccc(NC(=O)c2oc3ccc4c(c3c2C)C(=O)CC(C)(C)O4)cc1 | i | i | . | ? | 6% | .
O=C(CN1CCN(c2ccccc2)CC1)N1CCN(c2ccccc2)CC1 | i | 21µM* | 1% | ? | -10% | -2%
CCc1ccn2cc(-c3ccc4c(c3)OCO4)nc2c1 | ? | ? | 13µM* | ? | 3.5µM* | 12µM*
Cc1onc(-c2ccccc2Cl)c1C(=O)Nc1nc2ccc(S(C)(=O)=O)cc2s1 | i | i | ? | i | 6% | 15µM*
COc1ccc(C(NC(=O)C2CCN(CCCOc3ccccc3)CC2)c2ccccn2)cc1 (centres undefined) | i | i | -1% | i | -3% | 4%
O=C(Nc1ccccc1N1CCCCC1)c1ccc([N+](=O)[O-])o1 | ? | ? | 2% | ? | -27% | 0%
Cc1ccc(-n2nc(C(=O)Nc3ccc(F)cc3Cl)c(=O)n(C)c2=O)cc1 | i | i | . | i | -4% | .
COc1ccccc1OC(C)C(=O)Nc1cccc(-c2nc3ccccc3o2)c1 (centres undefined) | i | i | . | i | ? | .
O=C(CCS(=O)(=O)c1cc(Br)cc2c1N(C(=O)C1CC1)CC2)Nc1ccc(F)cc1 | i | i | . | i | 8% | .
SMILES | KB-3-1 tox | KB-V1 MDR tox | HT1080 IDH1KD tx | S2 tox | ATXN2 expr inh | HT1080NT lethal
Cc1ccnc(NC(=S)N2CCN(c3ccc(N)cc3)CC2)c1 | i | i | . | . | . | .
Cc1ccc2oc(C(=O)Nc3c(C(=O)Nc4cccc(Cl)c4)oc4ccccc34)cc(=O)c2c1 | ? | i | . | i | 3% | .
Cn1nnnc1Sc1ncnc2scc(Br)c12 | i | i | . | i | 18µM* | .
CC(=O)Nc1ccc(-c2ccnc3c2CC(C)(C(=O)NCCc2ccccc2)O3)cc1 (centres undefined) | 26µM* | i | -19% | i | 2% | -5%
c1ccc2sc(SCSc3nc4ccccc4s3)nc2c1 | i | i | -23% | i | . | -1%
CCc1nc2ccc(C(=O)NCc3ccccc3OC)cn2c1N(CC)Cc1cccc(Br)c1 | ? | 16µM* | ? | ? | 0% | ?
Cc1ccc(-c2nc(CS(=O)(=O)CC(=O)N3CCN(c4cccc(C)c4C)CC3)c(C)o2)cc1 | i | i | . | . | . | .
Cc1cc(C)nc(N/N=C/c2ccccc2Cl)n1 | i | i | 12% | i | . | 4%
Cc1cc(C)cc(NC(=O)c2sc3nc[nH]c(=O)c3c2C)c1 | i | i | . | . | . | .
COc1cc(OC)c(/C=C/c2nccc3ccccc23)c(OC)c1 | ? | i | . | . | . | .
Cc1sc2nc(SCc3nnc(-c4cccs4)o3)n(C3CCCC3)c(=O)c2c1C | i | 21µM* | -3% | i | -12% | 0%
Cc1nc(N2CCN(Cc3ccccc3)CC2)nc2c1CCC2 | i | i | 9% | i | -11% | -3%
CC1(C)NC(=O)N(CC(O)COc2ccc(-c3ccc(C#N)cc3)cc2)C1=O (centres undefined) | i | 21µM* | -10% | i | -16% | -8%
Cc1ccc2oc(-c3cccc(NC(=O)C4CCCO4)c3)nc2c1 (centres undefined) | i | i | -25% | i | 53% | ?
Cc1c(NC(=O)COC(=O)C(c2ccc(Cl)cc2)C(C)C)c(=O)n(-c2ccccc2)n1C (centres undefined) | ? | 8.2µM* | 2% | i | -4% | 2%
COc1ccccc1CCn1cnc(C)c1CC(C)C | ? | i | ? | ? | 0% | ?

Assay outcomes (PubChem)
